# TRb-SRC2 inh – qHTS for Inhibitors of the Interaction of Thyroid Hormone Receptor and Steroid Receptor Coregulator 2; TRbeta-SRC2 peptide binding, fluorescence polarization; receptor liganded with 1 µM T3; AID 1469, 2008; 280,000 compounds, 0.065% hits; Potency, µM (series often up to 106 µM), actives largely listed as inhibitors; Thyroid hormone receptor beta (Homo sapiens), P10828; further: nearly all actives have a fitted effect of over 50% in size
#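 Fluorescence polarization of 20 nM Texas Red SRC2 peptide (20-aa NR interaction domain) bound to 0.6 uM human TRb ligand-binding domain, with 1 uM T3, after 5 hr at ambient temperature; inhibition seen as decreased polarization.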
# TexasRed fluor – Total Fluorescence Counterscreen for Inhibitors of the Interaction of Thyroid Hormone Receptor and Steroid Receptor Coregulator 2 | TRb/SRC2 Texas Red total fluorescence interference | Potency, µM (highest dose often 106 µM) | 280,000 compounds, 0.29% hits; active means well fitted curve in either direction with a large enough effect; inconclusive means small, poorly fitted or top-dose-only effect
#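 Human TRb ligand-binding domain at 0.6 uM with 20 nM Texas Red SRC2 peptide in Tris buffer containing 1 uM T3 and 5% DMSO, incubated with compound 5 h at ambient temperature. Total fluorescence (555/632 nm) calculated as parallel + 2 × perpendicular.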
# RECQ1 helicase – qHTS Assay for Inhibitors of RecQ-Like Dna Helicase 1 (RECQ1); ATP-dependent DNA helicase Q1 (Homo sapiens), P46063; RECQ1 DNA unwinding, red fluorescence kinetic read; Potency, µM (titrated, usually from 57.3 µM), actives largely listed as inhibitors; 240,000 compounds, 0.54% hits; AID 2549, 2010; further: nearly all actives have a fitted effect of over 30% in size
#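 50 nM RECQ1T1 preincubated 15 min with compound in Tris pH 8.0 buffer with MgCl2, DTT, Tween-20 and 2.5 ug/ml poly(dI-dC); started with 200 nM TAMRA/BHQ-2 forked duplex and 2 mM ATP. Unwinding read as fluorescence (525/598 nm), two reads 2 h apart.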
# ERG-DNA inh – qHTS for Small Molecule Inhibitors of the ERG Ets/DNA interaction; Transcriptional regulator ERG (Homo sapiens), P11308; fluorescence polarization, His-ERG Ets domain / labelled DNA; Potency, µM (highest dose often 76.9 µM), most hits filed as inhibitors; 370,000 compounds, 0.028% hits; active means well fitted inhibition curve with a large enough effect in the polarisation, with a control signal flat; inconclusive means small, poorly fitted or top-dose-only effect, or effect the other way, or a change in a side signal; inactive means no such curve, though single readings can be large or run the other way; the % refers to the polarisation;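 further: polarization taken with two DNA probes labelled with fluorescein and Texas red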
#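 His-tagged ERG Ets domain (1 uM in the protein solution; 300mM KCl, 50mM Tris-HCl, 1mM EDTA, 1mM DTT, pH 7.5) received compound, then a probe mix of 5 nM fluorescein-DNA and 100nM Texas-615-DNA. Fluorescence polarization was read for both dyes.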
# BLM inh – qHTS Assay for Inhibitors of Bloom's syndrome helicase (BLM) | RecQ-like DNA helicase BLM (Homo sapiens), P54132 | 350,000 compounds, 0.2% hits | Potency, µM (series often up to 56.1 µM), most hits filed as inhibitors | recombinant BLM DNA unwinding, fluorescence dequenching; further: nearly all actives have a fitted effect of over 35% in size
# RGS12 GoLoco inh – qHTS Assay for Inhibitors of RGS12 GoLoco Motif Activity (Red Fluorophore). Guanine nucleotide-binding protein G(i) subunit alpha-1 (Homo sapiens), P63096. Potency, µM (doses to about 61.6 µM), usual class: inhibitors. Gai1:RGS12 GoLoco peptide FP, rhodamine, 10 min. 230,000 compounds, 0.44% hits. AID 880, 2007; active means well fitted inhibition curve with a large enough effect, not every such curve was filed as active; inactive means no such curve, though single readings can be large or run the other way; further: nearly all actives have a fitted effect of over 30% in size
# Target sequence (P63096 whole entry, looked up): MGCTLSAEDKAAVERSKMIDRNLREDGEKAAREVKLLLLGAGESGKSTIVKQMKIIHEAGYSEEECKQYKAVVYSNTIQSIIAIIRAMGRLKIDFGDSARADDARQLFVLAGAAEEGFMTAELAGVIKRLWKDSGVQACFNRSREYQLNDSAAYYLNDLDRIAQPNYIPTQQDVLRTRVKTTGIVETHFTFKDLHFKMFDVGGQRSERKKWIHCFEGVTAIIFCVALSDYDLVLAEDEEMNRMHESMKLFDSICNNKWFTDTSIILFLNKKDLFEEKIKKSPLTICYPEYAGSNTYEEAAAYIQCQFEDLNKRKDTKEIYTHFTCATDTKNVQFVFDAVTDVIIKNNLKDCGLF
# A number is an active result; – = inactive; ? = inconclusive; · = no result shown; ! = not confirmed by another sample; [ ] = dose if it differs, or a comment. Rows were chosen to be rich in hits. Some 0.71% of all compounds tested hit in one or more screens of this group. Unless noted, the call rests on the fitted dose curve; in most records, active means well fitted curve in the direction sought with a large enough effect; inconclusive means small, poorly fitted or top-dose-only effect, or another doubt; inactive means no such curve, though single readings can be large; an effect the other way counts as inactive or inconclusive.
SMILES,TRb-SRC2 inh,TexasRed fluor,RECQ1 helicase,ERG-DNA inh,BLM inh,RGS12 GoLoco inh
Cc1ccccc1OCCSc1nc(C)c(Cc2ccccc2)c(=O)[nH]1,?,3.2µM[quencher],·,–,–,·
C=CCN1C(=O)/C(=C\C=C2\N(C)c3ccccc3C2(C)C)SC1=S,–,?,1.4µM,?,?,–
Nc1ncnc2c1nc(N1CCCCC1)n2[C@@H]1O[C@@H]2COP(=O)(O)O[C@H]2[C@H]1O,–,–,–,·,–,·
Cc1ccc(Cl)cc1N1CCN(C(=O)C2CCN(S(=O)(=O)c3cccc4nonc34)CC2)CC1,–,7.9µM[quencher],·,–,–,·
Cc1cc(C(=O)OCC(=O)NC2CCCC2)c2ccccc2n1,·,·,·,–,·,·
CSc1nc(N)nc(SCC(=O)Nc2cccc(F)c2)c1C#N,?,1.3µM[quencher],–,–,–,–
CCCCCOC(=O)CCN1C(=O)/C(=C2\SC(=S)N(CCC(=O)OCCCCC)C2=O)SC1=S,–,–,1.6µM,–,–,–
O=C(O)C[C@H](Cc1ccccc1)C(=O)O,·,·,·,·,·,–[14.2 µM]
COc1ccc(C2=C(C)C(N3CCC(C(=O)Nc4ccccc4F)CC3)=NS2(=O)=O)cc1,–,–,·,–,–,·
CC1(C)CCC[C@@](C)([C@H]2CC[C@]3(C)[C@@H]2[C@H](O)CC2[C@@]4(C)CC[C@H](O)C(C)(C)[C@@H]4[C@@H](O)C[C@]23C)O1 (some centres not stated),–,–,–,·,–,·
CC[C@@]1(O)C(=O)OCc2c1cc1n(c2=O)Cc2cc3c([N+](=O)[O-])cccc3nc2-1,·,·,·,·,–,·
O=C1c2ccccc2C(=O)c2c(O)c(O)cc(O)c21,–,–,6.3µM,–,–,–
Cc1nc(COC(=O)c2cc(O)c3ccccc3c2O)cs1,–,–,–,–,–,25µM
CCN1C(=O)CS/C1=N\S(=O)(=O)c1ccc(C)cc1,–,–,–,–,–,–
CCCCc1nc2c(c3c1C[C@H](C)OC3)CN(C(=O)COC)CC2,–[11.2 µM],–[11.2 µM],–[11.5 µM],·,–[12.4 µM],–[14.2 µM]
O=C(Nc1ccccc1)c1ccc2nc(-c3ccco3)c(-c3ccco3)nc2c1,–,–,–,–,32µM,–
Cc1ccc(/C=C/C(=O)Nc2ccc(S(=O)(=O)Nc3onc(C)c3C)cc2)cc1,·,·,·,28.2µM,–,·
Cc1[nH]c2ccc(C(=O)O)cc2c1C,?,–,–,·,–,–
CCN1C(=NCc2cc(OC)c(OC)c(OC)c2)N[C@@H](c2cccc(F)c2)C(C(=O)OC)=C1C,·,·,·,·,–,·
O=C(N/N=C/c1cc2ccccc2nc1Cl)/C(=C/c1cccs1)NC(=O)c1ccccc1,–,–,25µM,–,?,–
NCCC[C@@H](CC(=O)N[C@@H]1CCCC[C@H]1C(=O)N[C@H](CC(=O)N[C@@H](CCC(=O)O)CC(=O)O)Cc1ccccc1)NC(=O)C[C@H](CO)NC(=O)[C@@H]1CNCC[C@H]1N,–,–,–,·,–,–
O=C(Cn1c(=O)n(Cc2ccco2)c(=O)c2c3c(sc21)CCCCC3)c1ccccc1,–,–,–,–,–,–
CCOCCOCCOCC,–,–,·,·,·,·
CCCn1c2ccccc2c2cnn(CC(=O)Nc3cc(OC)c(OC)c(OC)c3)c(=O)c21,–,18µM[quencher],·,–,–,·
CC1CCC2C(=O)N3C(CCC(C)C3c3ccc(-c4ccco4)cc3)C(=O)N2C1c1ccc(-c2ccco2)cc1 (configuration not stated),–[11.2 µM],–[11.2 µM],2.5µM,·,3.5µM,·
SMILES,TRb-SRC2 inh,TexasRed fluor,RECQ1 helicase,ERG-DNA inh,BLM inh,RGS12 GoLoco inh
Cc1cc(C)nc(Nc2ccc(O)cc2)n1,·,·,·,–,–,·
NCCSc1nc2ccccc2s1,·,·,·,·,·,–[14.2 µM]
Cc1ccc(CN2CCN(/N=C/c3ccc(C(=O)O)cc3)CC2)cc1,–,0.063µM[quencher],–,–,–,–
CCCCNS(=O)(=O)c1ccccc1,–,–,·,·,·,·
CCCCCCCC[Si](OCC)(OCC)OCC,–,–,·,·,·,·
CCn1c(CCC(=O)O)nc2cc(S(=O)(=O)N(C)C)ccc21,–,–,–,–,–,–
O=c1cc(-c2ccccc2)oc2cc(O)c(O)c(O)c12,?,45µM![quencher],28µM,–,16µM!,–

# Screening data from PubChem.
